Experimental data as given in PubChem BioAssay AID1159580 (chemical genetic matrix, 2015).
Screen size: about 5,500 compounds; about 2,000 (36%) were called active. Another 18% or so got no clear call; they are omitted. Cut-off read from the data, not from the text of the source: active = normalized growth mostly below about 0.91 (no sharp cut-off); inconclusive = no clear call, values can overlap the other calls; inactive = mostly above about 0.92. This is one part of the list.

Test: chemical genetic growth profiling, strain panel (AID 1159580);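 note: tested at 20 µM; growth read once vehicle control cultures reached saturation at 30 °C; 1 = growth at the plate median or of vehicle wells; lower values mean less growth of the strain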
Conditions: growth OD
[1] = S. cerevisiae deletion strains, locus YAL013W, strain DEP1, active compounds read low
[2] = S. cerevisiae deletion strains, locus YBR229C, strain ROT2, active compounds read low
[3] = S. cerevisiae deletion strains, locus YDL101C, strain DUN1, active compounds read low
[4] = S. cerevisiae deletion strains, locus YDR150W, strain NUM1, active compounds read low
[5] = S. cerevisiae deletion strains, locus YEL061C, strain CIN8, active compounds read low
[6] = S. cerevisiae deletion strains, locus YGR078C, strain PAC10, active compounds read low
[7] = S. cerevisiae deletion strains, locus YHR030C, strain SLT2, active compounds read low
[8] = S. cerevisiae deletion strains, locus YHR087W, strain rtc3, active compounds read low
[9] = S. cerevisiae deletion strains, locus YJR043C, strain POL32, active compounds read low
[10] = S. cerevisiae deletion strains, locus YJR075W, strain HOC1, active compounds read low
[11] = S. cerevisiae deletion strains, locus YLR039C, strain RIC1, active compounds read low
[12] = S. cerevisiae deletion strains, locus YLR058C, strain SHM2 (second series), active compounds read low
[13] = S. cerevisiae deletion strains, locus YLR085C, strain ARP6, active compounds read low
[14] = S. cerevisiae deletion strains, locus YLR262C, strain YPT6, active compounds read low
[15] = S. cerevisiae deletion strains, locus YML094W, strain GIM5, active compounds read low
[16] = S. cerevisiae deletion strains, locus YMR219W, strain ESC1, active compounds read low
[17] = S. cerevisiae deletion strains, locus YMR263W, strain SAP30, active compounds read low
[18] = S. cerevisiae deletion strains, locus YNL153C, strain GIM3, active compounds read low
[19] = S. cerevisiae deletion strains, locus YNL298W, strain CLA4 (second series), active compounds read low
[20] = S. cerevisiae deletion strains, locus YNL322C, strain KRE1, active compounds read low
[21] = S. cerevisiae deletion strains, locus YNR030W, strain Alg12, active compounds read low
[22] = S. cerevisiae deletion strains, locus YPL055C, strain LGE1, active compounds read low
[23] = S. cerevisiae deletion strains, locus YPL241C, strain CIN2, active compounds read low
[24] = S. cerevisiae deletion strains, locus YPR135W, strain CTF4, active compounds read low
[25] = S. cerevisiae strains, strain wild type, active compounds read low

Measured: normalized growth

CC(=O)/C(=C\N(C)C)Sc1ccc(Cl)cc1
inactive: S. cerevisiae deletion strains, locus YDL134C, strain PPH21, active compounds read low 0.976 | [4] 0.859 | [5] 0.989 | [7] 1.02 | [11] 0.876 | [13] 1.12 | [14] 0.873 | [15] 1.07 | [19] 1.03 | [21] 1.03 | S. cerevisiae deletion strains, locus YOL006C, strain TOP1, active compounds read low 1.09 | [22] 0.933 | [23] 0.937 | [24] 1.29 | [25] 0.975
active: [1] 0.883 | [2] 0.82 | S. cerevisiae deletion strains, locus YCL061C, strain MRC1, active compounds read low 0.838 | [3] 0.897 | [6] 0.817 | [8] 0.832 | [9] 0.888 | [10] 0.776 | [12] 0.817 | [16] 0.86 | [17] 0.839 | [18] 0.793 | [20] 0.819

CC(=O)/C(=C\N(C)C)Sc1nnc(C(F)(F)F)n1C
inactive: [1] 1.06 | [2] 1.03 | [3] 0.968 | [4] 1.02 | [5] 1.01 | [6] 1.01 | [7] 1.06 | [8] 1.04 | S. cerevisiae deletion strains, locus YJL187C, strain SWE1, active compounds read low 0.998 | [9] 1.01 | [10] 0.987 | S. cerevisiae deletion strains, locus YKL190W, strain CNB1, active compounds read low 0.993 | [11] 1.05 | [12] 1 | [13] 1.16 | [14] 1.01 | [15] 1.06 | [16] 1.02 | [17] 1.01 | S. cerevisiae deletion strains, locus YNL128W, strain TEP1, active compounds read low 1.01 | [18] 1.02 | [19] 1.03 | [20] 1 | [21] 1.02 | [22] 1.09 | [23] 1.1 | [24] 1.21 | [25] 1.01

Cc1c(NCN2C(=O)CCC2=O)cc2c(c1[N+](=O)[O-])C(C)(C)CC2(C)C
inactive: S. cerevisiae deletion strains, locus YAR019C, strain CDC15, active compounds read low 0.963 | S. cerevisiae deletion strains, locus YBL105C, strain PKC1, active compounds read low 0.962 | S. cerevisiae deletion strains, locus YBR135W, strain CKS1, active compounds read low 0.967 | S. cerevisiae deletion strains, locus YBR136W, strain MEC1, active compounds read low 0.959 | S. cerevisiae deletion strains, locus YBR160W, strain CDC28, active compounds read low 0.967 | S. cerevisiae deletion strains, locus YDL017W, strain CDC7, active compounds read low 0.961 | S. cerevisiae deletion strains, locus YDL028C, strain MPS1, active compounds read low 0.962 | [3] 0.942 | S. cerevisiae deletion strains, locus YDL108W, strain KIN28, active compounds read low 0.965 | S. cerevisiae deletion strains, locus YDL132W, strain cdc53, active compounds read low 0.948 | S. cerevisiae deletion strains, locus YDL214C, strain PRR2, active compounds read low 0.925 | S. cerevisiae deletion strains, locus YDR052C, strain DBF4, active compounds read low 0.956 | S. cerevisiae deletion strains, locus YDR054C, strain cdc34, active compounds read low 0.958 | S. cerevisiae deletion strains, locus YDR226W, strain ADK1, active compounds read low 0.955 | S. cerevisiae deletion strains, locus YDR477W, strain SNF1, active compounds read low 0.913 | S. cerevisiae deletion strains, locus YER123W, strain YCK3, active compounds read low 0.9 | S. cerevisiae deletion strains, locus YER133W, strain GLC7, active compounds read low 0.879 | S. cerevisiae deletion strains, locus YFL009W, strain cdc4, active compounds read low 0.957 | S. cerevisiae deletion strains, locus YFL029C, strain CAK1, active compounds read low 0.95 | S. cerevisiae deletion strains, locus YFR003C, strain YPI1, active compounds read low 0.961 | S. cerevisiae deletion strains, locus YFR019W, strain FAB1, active compounds read low 0.952 | S. cerevisiae deletion strains, locus YFR028C, strain CDC14, active compounds read low 0.956 | S. cerevisiae deletion strains, locus YGR040W, strain KSS1, active compounds read low 0.912 | S. cerevisiae deletion strains, locus YGR052W, strain FMP48, active compounds read low 0.933 | S. cerevisiae deletion strains, locus YGR092W, strain DBF2, active compounds read low 0.931 | [7] 0.909 | S. cerevisiae deletion strains, locus YHR079C, strain IRE1, active compounds read low 0.894 | S. cerevisiae deletion strains, locus YHR082C, strain KSP1, active compounds read low 0.993 | S. cerevisiae deletion strains, locus YHR205W, strain SCH9, active compounds read low 0.904 | S. cerevisiae deletion strains, locus YIL147C, strain SLN1, active compounds read low 0.963 | S. cerevisiae deletion strains, locus YJL095W, strain BCK1, active compounds read low 0.839 | S. cerevisiae deletion strains, locus YJL128C, strain PBS2, active compounds read low 0.901 | S. cerevisiae deletion strains, locus YJL157C, strain FAR1, active compounds read low 0.92 | S. cerevisiae deletion strains, locus YJR016C, strain ILV3, active compounds read low 0.96 | S. cerevisiae deletion strains, locus YJR066W, strain TOR1 (second series), active compounds read low 0.861 | S. cerevisiae deletion strains, locus YJR066W, strain TOR1, active compounds read low 1.03 | S. cerevisiae deletion strains, locus YKL048C, strain ELM1, active compounds read low 0.928 | S. cerevisiae deletion strains, locus YKL067W, strain YNK1, active compounds read low 0.929 | S. cerevisiae deletion strains, locus YKL101W, strain HSL1, active compounds read low 0.922 | S. cerevisiae deletion strains, locus YKL193C, strain SDS22, active compounds read low 0.95 | S. cerevisiae deletion strains, locus YKL203C, strain TOR2, active compounds read low 0.978 | S. cerevisiae deletion strains, locus YLR133W, strain CKI1, active compounds read low 0.944 | S. cerevisiae deletion strains, locus YLR403W, strain SFP1, active compounds read low 0.921 | S. cerevisiae deletion strains, locus YML070W, strain DAK1, active compounds read low 0.911 | S. cerevisiae deletion strains, locus YMR001C, strain CDC5, active compounds read low 0.956 | S. cerevisiae deletion strains, locus YMR205C, strain PFK2 (second series), active compounds read low 0.927 | S. cerevisiae deletion strains, locus YMR277W, strain FCP1, active compounds read low 0.96 | S. cerevisiae deletion strains, locus YNL006W, strain LST8, active compounds read low 0.954 | S. cerevisiae deletion strains, locus YNL020C, strain ARK1, active compounds read low 0.932 | S. cerevisiae deletion strains, locus YNL161W, strain CBK1, active compounds read low 0.95 | S. cerevisiae deletion strains, locus YNL183C, strain NPR1, active compounds read low 0.977 | S. cerevisiae deletion strains, locus YNL207W, strain RIO2, active compounds read low 0.965 | S. cerevisiae deletion strains, locus YNL222W, strain SSU72, active compounds read low 0.959 | S. cerevisiae deletion strains, locus YNL307C, strain MCK1 (second series), active compounds read low 0.94 | S. cerevisiae deletion strains, locus YOL078W, strain AVO1, active compounds read low 0.952 | S. cerevisiae deletion strains, locus YOL136C, strain PFK27, active compounds read low 0.914 | S. cerevisiae deletion strains, locus YOR061W, strain CKA2, active compounds read low 0.945 | S. cerevisiae deletion strains, locus YOR119C, strain RIO1, active compounds read low 0.951 | S. cerevisiae deletion strains, locus YOR231W, strain MKK1, active compounds read low 0.943 | S. cerevisiae deletion strains, locus YOR329C, strain SCD5, active compounds read low 0.961 | S. cerevisiae deletion strains, locus YPL031C, strain PHO85, active compounds read low 0.899 | S. cerevisiae deletion strains, locus YPL153C, strain RAD53, active compounds read low 0.905 | S. cerevisiae deletion strains, locus YPL204W, strain HRR25, active compounds read low 0.891 | S. cerevisiae deletion strains, locus YPL209C, strain IPL1, active compounds read low 0.957 | S. cerevisiae deletion strains, locus YPL256C, strain CLN2, active compounds read low 0.87 | S. cerevisiae deletion strains, locus YPR025C, strain CCL1, active compounds read low 0.952 | S. cerevisiae deletion strains, locus YPR106W, strain ISR1, active compounds read low 0.949 | S. cerevisiae deletion strains, locus YPR111W, strain DBF20, active compounds read low 0.943 | S. cerevisiae deletion strains, strain NNK1, active compounds read low 0.937 | S. cerevisiae deletion strains, strain TSCII, active compounds read low 0.953
active: S. cerevisiae deletion strains, locus YLR113W, strain HOG1, active compounds read low 0.861
